The campaign covered roughly 410,000 compounds. About 18,000 (4.4%) were called active. Inconclusive results (about 7%) are left out. This is one part of a sample in which actives are shown more often than they occur. A number with no mark means an inactive call. Cut-off read from the data, not from the text of the source: active = activity change below about -60%; inconclusive = no clear call, values can overlap the other calls; inactive = above about -39%.
Test: qHTS Assay for inhibitors of the human cytomegalovirus (HCMV)
Conditions: HFF cells, HCMV-luciferase reporter, 72 h; at 57.5 µM; hits give low values
How it was run: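 Two-dose cell screen: HFF monolayers treated with compounds and infected with luciferase-expressing HCMV at 1 PFU/cell, 72 h at 37C, then lysed for luciferase measurement.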
% is set by controls: 0 for no effect and ±100 for the full control effect.

Row | SMILES | activity change, negative = inhibition
1 | COc1ccc(NC(=O)C2CCCN(S(=O)(=O)c3c(C)[nH]c(=O)[nH]c3=O)C2)c(OC)c1 (centres undefined) | 10.4%
2 | CCCN(CC(=O)Nc1ccccc1C)C(=O)c1ccc(OCC(=O)N2CCOCC2)c(OCC)c1 | 0.271%
3 | COC(=O)c1ccc(/C=N/OCC(=O)Nc2cc(F)ccc2F)cc1 | 36.6%
4 | COc1cc(OC)c(C(=O)NC2CC(C)(C)NC(C)(C)C2)cc1OC | 37.1%
5 | Cc1ccc(Cn2c(=O)n(Cc3nc(-c4ccccc4)no3)c(=O)c3cc4c(cc32)OCO4)cc1 | -3.37%
6 | CC[n+]1cc(C)ccc1/C=C/c1ccc(N(C)C)cc1 | -99.4% (active)
7 | CCNC(=O)c1cnn(-c2ccccc2)c1-c1ccccc1 | -99.9% (active)
8 | CCOc1ccc(N2CC(C)Cn3c2nc2c3c(=O)n(Cc3c(F)cccc3Cl)c(=O)n2C)cc1 (centres undefined) | -9.51%
9 | Cc1nc(NC(=O)C2CCCCC2)sc1C | 62.5%
10 | CC1CN(CCOc2ccccc2[N+](=O)[O-])CC(C)O1 (centres undefined) | -21.7%
11 | CCOC(=O)c1ccc(NC(=O)Cn2cc(S(=O)(=O)Cc3ccccc3F)c3ccccc32)cc1 | 0%
12 | O=C(CSc1nnnn1C1CCCC1)Nc1ccc2c(c1)OCCO2 | 15.2%
13 | CCOc1cc(NC(=O)c2ccccc2C(=O)O)c(OCC)cc1NC(=O)c1ccccc1F | -3.32%
14 | O=C(NNc1ccccc1Cl)C(O)(c1cccc(C(F)(F)F)c1)c1cccc(C(F)(F)F)c1 | -100% (active)
15 | C/C(=N\OCC(=O)Nc1ccc(Br)cc1)c1cccs1 | -6.56%
16 | CC(=O)c1ccc(NC(=O)CSc2nnc(NC(=O)Nc3ccccc3)s2)cc1 | 103%
17 | CN(C)c1ccc(C(CNS(=O)(=O)c2cc(F)ccc2F)N2CCOCC2)cc1 (centres undefined) | -0.38%
18 | O=C(NC1CCCCC1)c1ccc(Cn2c(SCc3ccccc3)nc3cccnc32)cc1 | 13.4%
19 | O=C(COC(=O)CCc1nc2ccccc2c(=O)[nH]1)Nc1ccc(N2CCOCC2)cc1 | -20.5%
20 | Cc1ccc(NC(=O)CN2C(=O)C(c3ccc(F)cc3)=NC23CCCCCC3)c(C)c1 | 0.733%
21 | Cc1ccc(Cl)cc1NC(=O)Cc1ccc(-n2c(C)nc3cccnc32)cc1 | 0%
22 | Cc1nc(Nc2ccc3c(c2)OCCO3)c2nnn(Cc3ccccc3Cl)c2n1 | -91.8% (active)
23 | CNC(=O)/C(C#N)=C/c1c(F)cccc1Cl | -80.3% (active)

Row | SMILES | activity change, negative = inhibition
24 | O=C(/C=C/c1ccc(Cl)c([N+](=O)[O-])c1)c1cccnc1 | -80.5% (active)
25 | C=CCNc1ncnc2ccc(Br)cc12 | -60.6% (active)
26 | CCC(=O)N1c2ccccc2CC1C(=O)N1CCN(c2ccccc2)CC1 (centres undefined) | 2.26%
27 | O=C1OCCC1=COCCCCOC=C1CCOC1=O | 19%
28 | CCCCn1c(CNC(=O)C23CC4CC(CC(C4)C2)C3)nnc1SCC(=O)Nc1ccc(C)cc1 | 13.3%
29 | Cn1c(C(=O)Nc2cccc(C(F)(F)F)c2)cc2c(=O)n3ccccc3nc21 | 63.8%
30 | COc1cccc(/C=N/Nc2cc(C)nc(-c3ccccc3O)n2)c1O | -95.8% (active)
31 | O=C(O)CC(SCC(=O)Nc1ccc(Br)cc1)C(=O)O (centres undefined) | -19%
32 | CC(=O)c1cccc(-c2cnc3c(NC=O)cc(-c4ccc(N5CCN(C)CC5)cc4)cn23)c1 | 19.8%
33 | CCc1ccc(NC(=O)C2CCCN2S(=O)(=O)c2ccc3nc(-c4ccccc4)[nH]c3c2)cc1 (centres undefined) | -18.7%
34 | C=CCn1c(SCC(N)=O)nnc1-c1cc2c(s1)CCC(CC)C2 (centres undefined) | -11.3%
35 | COC(=O)c1ccc(C2C(C(=O)Nc3ccccc3)=C(C)Nc3nc4ccccc4n32)cc1 (centres undefined) | 1.76%
36 | CCOC(=O)c1cc2c(n(-c3ccc(C)cc3)c1=O)CCCC2=O | -27.5%
37 | O=C(Cn1cc(SCc2cccc(Cl)c2)c2ccccc21)N1CCCCC1 | 24.5%
38 | Cc1noc(C)c1S(=O)(=O)N(C)C[C@H]1Oc2c(NC(=O)Nc3ccc4c(c3)OCO4)cccc2C(=O)N([C@H](C)CO)C[C@@H]1C | 22.1%
39 | COc1ccc(Cl)cc1NC(=O)C(C)Sc1nc2c(c(=O)[nH]1)CCCC2 (centres undefined) | 12.7%
40 | COc1ccc(S(=O)(=O)N2CCN(CC(=O)NCC3(N4CCOCC4)CCCCC3)CC2)cc1 | -36.1%
41 | COc1ccc(N2C(=O)CSC23C(=O)N(Cc2cccc(F)c2)c2ccccc23)cc1Cl (centres undefined) | -38.5%
42 | C=CCOC(=O)C1=C[C@@H](c2ccccc2)C[C@@H](OCc2ccc(CO)cc2)O1 | -2.26%
43 | CCN(CC)c1ccc(/C=N/NC(=O)c2cnccn2)c(O)c1 | -98.7% (active)
44 | COCCn1c(=S)[nH]c2cc(C(=O)NCCc3ccc(OC)c(OC)c3)ccc2c1=O | 29.3%
45 | COCC(C)n1c(SCC(=O)NC2CCCCC2C)nc2ccccc2c1=O (centres undefined) | -19.2%
46 | CCc1c(Nc2ccccc2C)nc(N)[nH]c1=O | 90.6%

Row | SMILES | activity change, negative = inhibition
47 | Cc1ccc(C)c(N2CCN(S(=O)(=O)c3c(C)[nH]c(C)c3C(=O)N3CCCC3)CC2)c1 | -31.6%
48 | CCC(=O)Nc1ccc(C(=O)CSc2nnc(CNc3ccc(Cl)cc3)o2)cc1OC | -87.9% (active)
49 | CC(C)Oc1ccc(CNC(=O)C2CCN(c3nc4ccccc4n(C)c3=O)CC2)cc1 | 3.39%
50 | O=C(Cc1ccccc1Cl)N1CCOCC1 | -27.3%
51 | COc1ccc(CC(=O)Nc2ccc(-c3nc4ccccc4s3)c(C)c2)cc1 | 52.5%
52 | CCOc1ccccc1NC(=S)N1CCN(c2cccc(C)c2C)CC1 | -37.3%
53 | COc1cc(/C=C/C(=O)N2CCc3ccccc3C2)cc(OC)c1OC | 84.9%
54 | CN1CCN(CCCNC(=O)c2ccc(/C=C3\Oc4ccccc4N(Cc4ccc(Cl)cc4)C3=O)cc2)CC1 | -110% (active)
55 | CCc1cc2c(NC3CCCC3)ncnc2s1 | -76.1% (active)
56 | O=[N+]([O-])c1ccc(N2CCN(c3ccc(F)cc3)CC2)cn1 | -16.4%
57 | Cc1c(CCNC(=O)c2ccc(C(F)(F)F)cc2)sc2nc(-c3ccc(F)cc3)nn12 | 33.8%
58 | O=C(Nc1ccc(-c2csc(Nc3cccc(C(F)(F)F)c3)n2)cc1)c1cccc(C(F)(F)F)c1 | -66.8% (active)
59 | COc1ccccc1CNC(=O)c1ccccc1NC(=O)c1nsc2ccccc12 | 12.6%
60 | Cc1cccc(-n2ccnc2SCC(=O)Nc2cccc3ccccc23)c1C | -0.357%
61 | Cc1cc(Cl)ccc1C(=O)C1CCCN(C(=O)c2nonc2C)C1 (centres undefined) | -27.9%
62 | C[C@H]1Cn2cnc(C(=O)N[C@H](C)c3ccccc3)c2C(=O)N1 | -3.07%
63 | O=C(CSc1ccc(-c2ccco2)nn1)NCc1ccc2c(c1)OCO2 | -3.61%
64 | CC(=O)c1ccc(S(=O)(=O)NCCC(=O)N2CCN(c3ccccn3)CC2)cc1 | 60.8%
65 | Nc1ccc(C(=O)OCC(=O)NC2CCCc3ccccc32)cc1[N+](=O)[O-] (centres undefined) | -3.15%
66 | C=CCNC(=S)/N=c1/ccccn1Cc1ccccc1 | -98.8% (active)
67 | Cc1nnsc1C(=O)N/N=C/c1cccc(C(F)(F)F)c1 | -22.9%
68 | CC1=NN(C(=O)CCCc2ccccc2)C(O)(C(F)(F)F)C1 (centres undefined) | -24.1%
69 | Cc1ccc(O)c(NC(=S)NC(=O)COc2ccc(Br)cc2)c1 | -97.8% (active)

Row | SMILES | activity change, negative = inhibition
70 | CCCCN(CCCNC(=O)c1cc(Nc2ccccc2OC)nc2ccccc12)c1ccccc1 | -9.32%
71 | O=C(Nc1cccc(S(=O)(=O)Nc2ccc(Cl)cc2)c1)c1ccc2c(c1)OCCO2 | -94.5% (active)
72 | CC(C)S(=O)(=O)c1csc(NC(=O)Nc2ccc(Cl)cc2)c1Cl | -93.2% (active)
73 | O=C(NNS(=O)(=O)c1ccc(Cl)cc1)C1CCN(Cc2ccccc2)CC1 | 14.7%
74 | COc1ccc2c(c1)Cc1sc(NC(=O)c3ccccc3Br)nc1-2 | -70.4% (active)
75 | COc1ccc(NC(=O)c2sc3nc(-c4cc5cccc(OC)c5oc4=O)[nH]c(=O)c3c2C)cc1 | -14.2%
76 | Cc1cc(NC(=O)CN2C(=O)NC(CC(C)C)C2=O)no1 (centres undefined) | 3.09%
77 | CCN(CC)CCNC(=O)c1cc2c(=O)oc3ccc(C)cc3c2s1 | 3.23%
78 | COc1ccccc1/C=C/C(=O)OCC(=O)NC1CCCCCC1 | -34.6%
79 | CCCCC[C@H](C)N1C[C@@H](COCc2ccccc2)Oc2cc(N3CCC[C@@H]3CO)ccc2S1(=O)=O | 15%
80 | CCOc1ccc2oc(=O)cc(CN3CCN(C(=O)c4ccc(F)cc4)CC3)c2c1 | -25.5%
81 | CN(C(=O)CN1C(=O)S/C(=C\c2ccccc2F)C1=O)C1CCS(=O)(=O)C1 (centres undefined) | -18.9%
82 | Cc1cccc(NC(=O)c2nc(S(=O)(=O)Cc3ccccc3)ncc2Cl)c1 | -100% (active)
83 | COc1ccc(-n2ccnc(NCCc3ccc(Cl)cc3)c2=O)cc1OC | -27.6%
84 | Cc1cc(NS(=O)(=O)c2ccc(NC(=O)c3ccccc3C)cc2)nc(C)n1 | -5.8%
85 | CC(=O)N1Cc2cc(C(=O)NCc3cccc(F)c3)nc(-c3cccc(C4=CCCCC4)c3)c2[C@H]1CCO | 3.64%
86 | COc1ccc(CNC(=O)CNC(=O)c2sc3ccccc3c2Cl)cc1OC | -67.8% (active)
87 | O=c1cc(COc2cccc(C(F)(F)F)c2)nc2sc3c(n12)CCCC3 | -0.855%
88 | CC(=NCc1ccc2c(c1)OCO2)C1=C(O)c2ccccc2C1=O | 14.5%
89 | CCCn1ccc2c(OCC(=O)NCc3ccc(F)cc3)cccc2c1=O | 13.2%
